Rows were chosen to be rich in hits. Some 19% of all compounds tested hit in one or more screens of this group.
DT40 TDP1 CPT = growth inhibition of DT40 Tdp1-/-;hTDP1 cells with camptothecin (screen for TDP1 inhibitors). chicken DT40 Tdp1-/-;hTDP1 cells + 20 nM CPT, ATP luminescence, 48 h. Potency, µM (top dose mostly 46.2 µM), for the others: top-dose activity change, negative = growth inhibition, hits mostly inhibitors. hit rate 12% among 420,000. AID 686979; further: nearly all actives have a fitted effect of over 55% in size
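Chicken DT40 Tdp1-/- cells complemented with human TDP1, 400 cells/well, exposed to compounds plus 20 nM camptothecin for at least 48 h at 37 C; viability read as ATP content by CellTiter-Glo luminescence.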
Gal4-VP16 FLuc = Gal4-VP16 reporter inhibition counter-screen | Potency, µM (top dose mostly 53.6 µM), for the others: top-dose activity, negative = inhibition, usual class: inhibitors | AID 2546 | Drosophila S2 Gal4-VP16 UAS-luciferase, luminescence, 20 h | hit rate 3.5% among 310,000;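 further: Gal4-VP16 expression switched on by copper sulfate through the metallothionein promoter; nearly all actives have a fitted effect of over 50% in size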
TDP1 inh = TDP1 (human) enzyme inhibition. Q9NUW8. recombinant TDP1, AlphaScreen DNA substrate cleavage. Potency, µM (highest dose often 130 µM), for the others: at the top dose activity change, negative = inhibition, hits mostly inhibitors. hit rate 0.28% among 350,000; further: nearly all actives have a fitted effect of over 40% in size
Target sequence (Q9NUW8 whole entry, looked up): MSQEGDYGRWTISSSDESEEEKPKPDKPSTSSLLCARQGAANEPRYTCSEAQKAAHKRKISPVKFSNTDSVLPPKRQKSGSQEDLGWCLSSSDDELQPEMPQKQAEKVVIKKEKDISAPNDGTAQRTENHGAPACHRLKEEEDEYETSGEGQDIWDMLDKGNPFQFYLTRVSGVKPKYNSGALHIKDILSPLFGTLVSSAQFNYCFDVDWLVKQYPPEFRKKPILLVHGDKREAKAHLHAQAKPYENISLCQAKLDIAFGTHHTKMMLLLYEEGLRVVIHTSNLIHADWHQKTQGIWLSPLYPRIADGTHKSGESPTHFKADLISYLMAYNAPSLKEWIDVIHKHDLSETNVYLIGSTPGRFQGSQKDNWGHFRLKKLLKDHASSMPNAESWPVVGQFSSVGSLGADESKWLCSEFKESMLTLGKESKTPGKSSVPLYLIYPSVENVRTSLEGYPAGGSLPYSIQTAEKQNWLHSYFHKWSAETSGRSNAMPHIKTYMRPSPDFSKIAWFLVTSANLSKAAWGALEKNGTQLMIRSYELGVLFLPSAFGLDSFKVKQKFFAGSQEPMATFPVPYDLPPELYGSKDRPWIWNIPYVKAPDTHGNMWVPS
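Tdp1 1 nM final; 15 min RT w/ cpd; substrate 15 nM, 5 min; beads 10 ug/ml, 10 min; AlphaScreen read. Neg ctrl: no enzyme.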
TDP1 cell noCPT = qHTS for Inhibitors of human tyrosyl-DNA phosphodiesterase 1 (TDP1): qHTS in cells in absence of CPT | Potency, µM (titrated, usually from 46.2 µM), without a hit: at the highest dose activity change, negative = growth inhibition, actives largely listed as inhibitors | hit rate 15% among 420,000 | AID 686978, 2013 | DT40 Tdp1-/- hTDP1 cells, no CPT, ATP luminescence, 48 h; further: nearly all actives have a fitted effect of over 55% in size
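Luminescent ATP content (CellTiter-Glo) served as the growth readout. Knockout chicken DT40 cells expressing human TDP1 were exposed to compounds without camptothecin for a minimum 48 hr at 37 °C.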
RORgamma inh = blocks mouse ROR gamma transcriptional activity; P51450; Drosophila S2 Gal4-RORgamma UAS-luciferase reporter, 20 h; Potency, µM (highest dose often 53.6 µM), for inactives: at the top dose activity change, negative = inhibition, usual class: inhibitors; hit rate 5.4% among 310,000; AID 2551; further: nearly all actives have a fitted effect of over 60% in size
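Stably transfected Drosophila Schneider cells are the test system, with ROR gamma fused to Gal4 and luciferase under UAS control; luminescence is read after 20 hr of 700 uM copper sulfate induction at ambient temperature.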
An asterisk follows results filed as active; ? = inconclusive; / = no result given; [ ] = another dose, or the depositor's remark. The call rests on the fitted dose curve; in most records, active means well fitted curve in the direction sought with a large enough effect; inconclusive means small, poorly fitted or top-dose-only effect, or another doubt; inactive means no such curve, though single readings can be large; an effect the other way counts as inactive or inconclusive. On the % scale 0 is the no-effect control and ±100 the full control effect; potency means the concentration at half of the fitted maximal effect.

SMILES | DT40 TDP1 CPT | Gal4-VP16 FLuc | TDP1 inh | TDP1 cell noCPT | RORgamma inh
c1ccc2[nH]c(CN3CCCCC3)nc2c1 | -3% | ? | 4% | -4% | 9%
COc1ccc(S(=O)(=O)Nc2cccc(-c3ccc(N4CCCCCC4)nn3)c2)cc1 | 16µM* | / | 2% | ? | /
COc1cc(SC)ccc1C(=O)Nc1ccc(S(=O)(=O)Nc2nccc(C)n2)cc1 | 23µM* | / | 5% | ? | /
CC(C)CCSc1cc(NCCO)c([N+](=O)[O-])c2nonc12 | ? | ? | 6% | ? | -26%
CSc1cccc(NC(=S)N2CCCN(Cc3ccc(F)cc3)C2)c1 | ? | -3% | 6% | ? | ?
CC(=O)c1cc2c(cc1NC(=O)CN1CCC(Cc3ccccc3)CC1)OCO2 | ? | -6% | -3% | ? | -6%
CN(C)c1ccc(/C=C2\N=C(c3ccc(Cl)c([N+](=O)[O-])c3)NC2=O)cc1 | ? | -4% | / | 10µM* | 2%
COc1ccc(OC)c2sc(N3CCc4ccccc4C3)nc12 | 1% | -18% | 7% | -8% | 12%
Cc1scc2c1N(C(=O)CN1CCN(C)CC1)c1ccccc1NC2=O | 8% | 3% | 8% | -4% | -2%
CN(C)c1ccc(O)c2c1C[C@@H]1C[C@H]3C(N(C)C)C(=O)C(C(N)=O)=C(O)[C@@]3(O)C(=O)C1=C2O (stereo not given in full) | / | -11% | / | / | -12%
Cc1ccc(S(=O)(=O)N2CC(C(=O)O)=CC[C@H]2c2ccc(Cl)cc2)cc1 | 2% | / | -2% | -16% | /
CCNc1nn2ccccc2c1/C=C(\C#N)C(=O)OCC | ? | 20% | 1% | 16µM* | -16%
CC1SCC(NC(=O)c2ccc(Cl)cc2)CS1 (stereo not given) | -5% | 7% | 4% | -8% | 7%
CC1CCCCC1NS(=O)(=O)CCNC(=O)c1ccccc1 (stereo not given) | -6% | / | -5%[0.505 µM] | -19% | /
Cc1ccc(Nc2cc(C)c3ccc(O)cc3n2)cc1C | 18µM* | ? | 6% | 18µM* | -3%
CCOc1ccc2c(c1)c(N=NC(N)=S)c(O)n2C | -5% | 7.1µM* | 5% | 7% | ?
Cc1occc1C(=O)NCc1ccco1 | -8% | -4% | / | 1% | 1%
COc1ccc(C2C(C(=O)NCCN3CCOCC3)c3ccccc3C(=O)N2C2CCCCC2)cc1 (stereo not given) | 7.3µM* | -5% | 5%[56.1 µM] | 5.2µM* | ?
CCOC(=O)Cn1nnnc1CN(Cc1ccc(OC)cc1)Cc1cc2cc(CC)ccc2[nH]c1=O | 15µM* | 8% | 2% | ? | -15%
Cc1ccc(Cc2c(-c3ccc(C)cc3)nc3cc(C)ccn23)cc1 | 21µM* | / | / | 21µM* | /
COc1ccc(-c2sc3cc4c(cc3c2C#CC2(O)CCCCC2)OCO4)cc1 | 18µM* | / | -6% | 21µM* | /
Cc1[nH]c(C)c(S(=O)(=O)NCc2ccccc2Cl)c1C(=O)N1CCCC1 | -3% | -3% | 3% | 5% | -2%
CC(=O)OC(c1nc2ccccc2c(=O)n1C1CC2(OC1=O)c1ccccc1N1C(=O)C(C)(C)N(O)C12)C(C)C (stereo not given) | 16µM* | 0% | / | 21µM* | 15%
CCOC(=O)c1sc(NC(=O)Nc2ccc(Cl)cc2)nc1C | ? | -4% | 4% | 23µM* | 33%
Cc1cccc(-c2nc(CN3CCCC(C(=O)NC4CCC(C)CC4)C3)c(C)o2)c1 (stereo not given) | ? | -9% | 5% | 18µM* | -30%
Oc1c(N=Nc2ccccc2)sc2ccccc12 | -18% | ? | 7% | -26% | -42%
Cc1ccccc1C1N(c2nccs2)C(=O)C2CCCN21 (stereo not given) | -30% | ? | -8% | -6% | ?
O=C(Nc1ccc(S(=O)(=O)NCCc2ccccc2)cc1)c1ccncc1 | 18µM* | 4% | -4% | ? | 18%
